Assay results: ChEMBL document CHEMBL3988442, “University of Dundee, Small-Polar-MMV Screening Library” (2021)
The campaign covered roughly 69,000 compounds. About 950 (1.4%) showed an effect of 50% or more. This is one part of a sample in which strong results are shown more often than they occur.

tested on: Mycobacterium tuberculosis; assay: Cornell M. t heat shock assay; type: functional, organism-based; set-up: dose or concentration left out as unconfirmed; further: in the data most compounds retested in dose-response had high values

| Compound | Percent Effect [%] |
| --- | --- |
| N#CCCN(CCC#N)C(=O)c1ccc(OCC2CC2)cc1 | 94.69 |
| CC(C)c1cc(=O)[nH]c(C(C)(C)N)n1.Cl | -1.854 |
| Cc1ccc(-c2nc(CN3CCn4c(nnc4C4CC4)C3)cs2)o1 | 171.6 |
| CCOC(=O)CSc1nnc([C@@H](N)C(C)CC)o1.Cl (stereo partly specified) | -17.57 |
| O=S(=O)(Cc1nc(C2CC2)no1)c1ccccc1F | 12.43 |
| O=C(O)C1(Oc2cccc(F)c2)CCN(C2CCOCC2)CC1 | 1.505 |
| Cc1cccc(CN2C[C@@H]3COC[C@]3(COc3cccnc3)C2)n1.O=C(O)C(F)(F)F.O=C(O)C(F)(F)F.O=C(O)C(F)(F)F | -8.53 |
| COCCNC(=O)c1ccc2ccc(N(C)CC3CC3)n2c1 | 24.26 |
| COc1ccccc1C(=O)N1CCNCC1C(N)=O.Cl (stereo unspecified) | 5.705 |
| Cc1cnn(C2CN(Cc3noc(C4CC4)n3)C2)c1 | 9.159 |
| Cc1cnn(C2CN(Cc3noc(C)n3)C2)c1 | 1.101 |
| CCc1ccc(CN2Cc3nccn3CC(Cn3cncn3)C2)o1.O=C(O)C(F)(F)F (stereo unspecified) | 0.4246 |
| O=C(c1ncccn1)N1C[C@@H]2COC[C@]2(COc2cccnc2)C1 | 26.01 |
| CNC(=O)CN1CCOCC2(CN(CCC(F)(F)F)CCO2)C1.O=C(O)C(F)(F)F.O=C(O)C(F)(F)F (stereo unspecified) | -25.1 |
| CCOCC1CN(C2CCCC2)Cc2cnn(CC3CCOCC3)c21.O=C(O)C(F)(F)F.O=C(O)C(F)(F)F (stereo unspecified) | -13.36 |
| COc1ccc(C(=O)N2Cc3cc(C)ccc3OCC2CN(C)C)cc1.Cl (stereo unspecified) | -9.159 |
| Cc1ccc(N2CCO[C@H]3CN(Cc4ccoc4)C[C@H]32)nn1.O=C(O)C(F)(F)F.O=C(O)C(F)(F)F | -23.95 |
| O=C(O)C(F)(F)F.O=C(O)C(F)(F)F.c1cnn(Cc2nnc3n2CCCN(Cc2ccsc2)C3)c1 | -42.35 |
| CN(C)C(=O)N1CCC2(CCCN(CCOc3ccccc3)C2)C1.O=C(O)C(F)(F)F (stereo unspecified) | -6.162 |

| Compound | Percent Effect [%] |
| --- | --- |
| c1cnc(N2C[C@@H]3CC[C@H](C2)N(Cc2ccsc2)C3)nc1 | 15.45 |
| COc1c(C2CCCN2CC(=O)Nc2nccs2)c(C)nn1C (stereo unspecified) | 8.304 |
| CC(C)(C)c1n[nH]cc1CNCC1CCN(C2CC2)C1.Cl (stereo unspecified) | 85.37 |
| Cc1nn(C)cc1CN1CCCC1c1cccc(Nc2nccs2)n1 (stereo unspecified) | 99.7 |
| Cc1ccc(O[C@@H]2C[C@H]3CN(c4ncc(F)cn4)CCN3C2)cc1.O=C(O)C(F)(F)F.O=C(O)C(F)(F)F | 19.77 |
| O=C1C[C@H]2CC[C@@H](CN1)N2C1CCSCC1 | 14.33 |
| CCc1cc(CN2C[C@H]3CC[C@@H]2CN(C2Cc4ccccc4C2)C3)on1 | 30.93 |
| Cc1ccc(OCc2nc(CNCCn3cccn3)cs2)cc1 | 94.11 |
| CNc1cc(CCNS(=O)(=O)c2ccccc2)nc(-c2ccccn2)n1 | 99.14 |
| O=C(NC1CCCC1)[C@@H]1CN(Cc2nccs2)C[C@H]2OCC[C@H]21.O=C(O)C(F)(F)F.O=C(O)C(F)(F)F | -17.32 |
| Cc1nc(C)n(CC2CCCN(CC(=O)Nc3nncs3)C2)n1 (stereo unspecified) | 11.86 |
| O=C(O)C(F)(F)F.O=C(c1ccncc1F)N1CC[C@@H]2OC(COCC3CC3)CC[C@@H]21 (stereo partly specified) | -24.6 |
| C1CC(CN2CCc3c(nnn3CC3CC3)C2COCC2CC2)C1.O=C(O)C(F)(F)F (stereo unspecified) | -20.7 |
| CCc1noc(CNc2nc(-c3cccnc3)nc3c2CCNCC3)n1 | -6.144 |
| CN(Cc1coc(-c2ccccc2)n1)CC1CCCN1c1cccnn1 (stereo unspecified) | 7.112 |
| CCC/N=c1/c(NC(=O)NCCOC)c(O)oc2ccccc12 | -14.33 |
| Cc1cc(-c2cnn(CCNC(=O)c3cc[nH]n3)c2C2CC2)on1 | 53.69 |
| NC(=O)CN1CCC(c2noc3cc(F)ccc23)CC1 | -31.79 |
| CC(Nc1nc(-c2ccccc2)nc2c1CCNCC2)c1cccnc1 (stereo unspecified) | 73.2 |

| Compound | Percent Effect [%] |
| --- | --- |
| O=C1CN(Cc2nnc(-c3ccc(Br)cc3)o2)CCN1 | 1.317 |
| Cc1cnn(CC2CCCN2CC(=O)Nc2cc(C)no2)c1 (stereo unspecified) | 35.93 |
| COCC1c2nnn(CC3CC3)c2CCN1C(=O)c1cc(C)on1 (stereo unspecified) | 9.302 |
| c1ccc(-c2nnc(CNCC3CCCN3c3cccnn3)o2)cc1 (stereo unspecified) | -22.96 |
| O=C(O)C(F)(F)F.O=C1CC[C@]2(CC[C@@H](NCc3ccsc3)CC2)N1Cc1ccccc1 | -7.125 |
| Cc1nccn1Cc1cccc(CNC(=O)c2ccn(C)c(=O)c2)c1 | -21.74 |
| Cn1ncc2c(=O)[nH]c(CN3CCCC3c3cccs3)nc21 (stereo unspecified) | 80.29 |
| CNC(=O)C1Cn2ccnc2C2(CCN(Cc3ccncc3)CC2)O1.O=C(O)C(F)(F)F.O=C(O)C(F)(F)F.O=C(O)C(F)(F)F (stereo unspecified) | -2.036 |
| CC(C)CN(Cc1nc2c(cnn2C)c(=O)[nH]1)C(C)C | 9.965 |
| CN(C)C(=O)c1nc2c(s1)CCCN2Cc1ccccc1 | 1.043 |
| CC(C)Cc1ncc2c(n1)CN(c1nccc(NC(C)C)n1)C2 | 83.11 |
| COc1ccc(N2CCN(C(=O)Cn3nccc3C)CC2(C)C)cc1 | 16.6 |
| CC(Cn1cccn1)NCc1csc(-c2ccc(F)cc2)n1 (stereo unspecified) | 41.6 |
| CC(C)c1cnc(CN(C)C2CCN(CCc3ccccn3)C2)o1 (stereo unspecified) | -13.05 |
| CN(Cc1noc(C2CC2)n1)C1CCN(CCc2cnn(C)c2)C1 (stereo unspecified) | -5.5 |
| Cl.O=C(O)CC1CN(Cc2ccccc2)CCO1 (stereo unspecified) | 70.76 |
| CC(C)COC(C)C(=O)NCCNC(=O)C(C)C (stereo unspecified) | -3.282 |
| O=C(O)C(F)(F)F.O=C(c1ccccc1)N1CCOC2(CCN(Cc3cccs3)CC2)C1 | -35.41 |
